Measured values published in PubChem BioAssay (NCATS).
Unmarked numbers belong to inactive results. Results filed as inconclusive are left out. Where a call stands in place of a potency, no number is given. Active and inactive are the calls of the source. Unless noted, the call rests on the fitted dose curve; in most records, active means well fitted curve in the direction sought with a large enough effect; inconclusive means small, poorly fitted or top-dose-only effect, or another doubt; inactive means no such curve, though single readings can be large; an effect the other way counts as inactive or inconclusive.

Key:
[1] = qHTS for Inhibitors of Plasmodium falciparum (7G8) proliferation (AID 504316); further: nearly all actives have a fitted effect of over 65% in size; further: potency means the concentration at half of the fitted maximal effect; on activity change, negative = inhibition: series mostly up to about 6.7 µM
Summary of the method: (§1)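 Erythrocytes infected with P. falciparum line (0.3% parasitemia, 2.5% hematocrit final) incubated with compounds 72 h at 37 °C, 5% CO2; SYBR Green lysis buffer added, fluorescence read next day. Normalized to 0.29 uM artemisinin and DMSO.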

[2] = qHTS for Inhibitors of Plasmodium falciparum (HB3) proliferation (AID 504318); further: nearly all actives have a fitted effect of over 60% in size; further: potency means the concentration at half of the fitted maximal effect
Summary of the method: as §1

[3] = qHTS for Inhibitors of Plasmodium falciparum (CP250) proliferation (AID 504320)
Summary of the method: as §1

[4] = target: Atrial natriuretic peptide receptor 1 (Homo sapiens) (UniProt P16066); assay: Natriuretic polypeptide receptor (hNpr1) antagonism - Pilot CMLD screen (AID 1347052; calls by dose curve;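 further: HEK293 cells with hNpr1 stimulated by hNppA peptide at 0.1 nM; cGMP level read as GloSensor luciferase luminescence after agonist stimulation; series mostly up to about 9.2 µM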)
[5] = target: Cytochrome P450 2C9 (Homo sapiens) (UniProt P11712); assay: qHTS Assay for Inhibitors and Substrates of Cytochrome P450 2C9 (AID 883); further: nearly all actives have a fitted effect of over 60% in size
Summary of the method: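 Turnover of Luciferin-H (100uM, KM) by 10nM human CYP2C9 was measured over 60 min at 37C with NADPH regeneration; inhibitors and some substrates reduce luminescence. Data normalized to sulphaphenazole 57uM.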

[6] = target: Cytochrome P450 3A4 (Homo sapiens) (UniProt P08684); assay: qHTS Assay for Inhibitors and Substrates of Cytochrome P450 3A4 (AID 884); further: potency means the concentration at half of the fitted maximal effect; nearly all actives have a fitted effect of over 50% in size
Summary of the method: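 20 nM human CYP3A4 with 25 uM Luciferin-PPXE (at KM) in 200 mM KPO4, preincubated 10 min with compound; NADPH regeneration started a 60 min RT reaction. Luciferin detected by luminescence, normalized to 57 uM ketoconazole as full inhibition.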

[7] = target: Cytochrome P450 3A4 (Homo sapiens) (UniProt P08684); assay: qHTS Assay for Activators of Cytochrome P450 3A4 (AID 885); further: nearly all actives have a fitted effect of over 65% in size
Summary of the method: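 Quantitative HTS format: compounds preincubated with 20nM human CYP3A4 and Luciferin-PPXE substrate at KM, reaction started by NADPH regeneration, stopped after 60 min, luciferase luminescence read 20 min later.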

[8] = target: Cytochrome P450 2D6 (Homo sapiens) (UniProt P10635); assay: qHTS Assay for Inhibitors and Substrates of Cytochrome P450 2D6 (AID 891);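 further: luciferin methyl ether substrate demethylated by CYP2D6 with NADPH regeneration; nearly all actives have a fitted effect of over 60% in size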
Summary of the method: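 Human CYP2D6 (5 nM) with 30 uM Luciferin-ME EGE (at Km) in 100 mM KPO4, compound preincubated 10 min, then NADPH regeneration system for 60 min at room temperature. Luciferin read by luminescence; normalized to 1.43 uM quinidine.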

[9] = target: Cytochrome P450 2C19 (Homo sapiens) (UniProt P33261); assay: qHTS Assay for Inhibitors and Substrates of Cytochrome P450 2C19 (AID 899); further: nearly all actives have a fitted effect of over 60% in size
Summary of the method: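 Reactions contain 5nM enzyme, 10uM Luciferin-H EGE (KM) and 50mM KPO4; compound preincubates 10 min at 37C, NADPH regeneration starts turnover for 60 min. Luminescence after detection reagent gives activity.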

Chain of Atrial natriuretic peptide receptor 1 (Homo sapiens) (P16066 whole entry, looked up): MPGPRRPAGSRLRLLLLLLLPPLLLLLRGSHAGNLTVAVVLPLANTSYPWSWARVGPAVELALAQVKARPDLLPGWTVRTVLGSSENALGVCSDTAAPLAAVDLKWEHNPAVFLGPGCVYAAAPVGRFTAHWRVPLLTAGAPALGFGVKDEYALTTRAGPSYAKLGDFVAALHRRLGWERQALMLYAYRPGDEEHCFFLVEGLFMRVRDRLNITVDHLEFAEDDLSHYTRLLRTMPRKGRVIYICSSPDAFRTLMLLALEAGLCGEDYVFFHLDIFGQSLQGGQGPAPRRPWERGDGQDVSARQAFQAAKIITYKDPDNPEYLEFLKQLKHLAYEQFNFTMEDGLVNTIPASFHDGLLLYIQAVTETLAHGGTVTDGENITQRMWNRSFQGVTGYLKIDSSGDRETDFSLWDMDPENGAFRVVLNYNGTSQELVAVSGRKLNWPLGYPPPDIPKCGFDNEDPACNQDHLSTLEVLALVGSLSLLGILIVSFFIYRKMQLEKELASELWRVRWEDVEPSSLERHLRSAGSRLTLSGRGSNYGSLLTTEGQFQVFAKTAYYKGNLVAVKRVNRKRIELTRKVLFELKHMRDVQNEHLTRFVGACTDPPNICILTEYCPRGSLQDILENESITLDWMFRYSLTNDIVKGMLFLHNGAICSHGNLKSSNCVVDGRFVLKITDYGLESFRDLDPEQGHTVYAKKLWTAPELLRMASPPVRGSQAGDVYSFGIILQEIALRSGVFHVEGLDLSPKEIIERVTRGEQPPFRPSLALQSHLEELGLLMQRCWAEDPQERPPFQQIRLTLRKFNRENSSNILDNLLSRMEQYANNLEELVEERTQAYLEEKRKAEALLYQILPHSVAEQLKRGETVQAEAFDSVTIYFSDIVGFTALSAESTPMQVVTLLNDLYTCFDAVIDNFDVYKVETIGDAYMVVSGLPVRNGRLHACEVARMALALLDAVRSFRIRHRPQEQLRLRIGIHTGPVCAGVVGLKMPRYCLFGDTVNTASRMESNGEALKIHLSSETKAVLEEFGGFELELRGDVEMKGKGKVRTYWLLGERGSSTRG
Chain of Cytochrome P450 3A4 (Homo sapiens) (P08684 whole entry, looked up): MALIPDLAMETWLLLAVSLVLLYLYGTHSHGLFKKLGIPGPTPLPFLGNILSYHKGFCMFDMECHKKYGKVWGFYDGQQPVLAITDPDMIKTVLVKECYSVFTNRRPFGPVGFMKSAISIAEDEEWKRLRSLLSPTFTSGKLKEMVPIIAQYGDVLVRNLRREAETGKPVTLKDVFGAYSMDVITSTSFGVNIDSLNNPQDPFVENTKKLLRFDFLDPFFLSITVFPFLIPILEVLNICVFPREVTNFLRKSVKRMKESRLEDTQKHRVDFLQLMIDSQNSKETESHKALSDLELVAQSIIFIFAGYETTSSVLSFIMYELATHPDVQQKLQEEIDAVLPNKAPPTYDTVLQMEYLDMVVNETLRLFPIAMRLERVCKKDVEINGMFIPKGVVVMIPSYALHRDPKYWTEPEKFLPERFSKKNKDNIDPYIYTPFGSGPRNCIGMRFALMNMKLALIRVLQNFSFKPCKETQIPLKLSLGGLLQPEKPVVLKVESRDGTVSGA
Chain of Cytochrome P450 2C9 (Homo sapiens) (P11712 whole entry, looked up): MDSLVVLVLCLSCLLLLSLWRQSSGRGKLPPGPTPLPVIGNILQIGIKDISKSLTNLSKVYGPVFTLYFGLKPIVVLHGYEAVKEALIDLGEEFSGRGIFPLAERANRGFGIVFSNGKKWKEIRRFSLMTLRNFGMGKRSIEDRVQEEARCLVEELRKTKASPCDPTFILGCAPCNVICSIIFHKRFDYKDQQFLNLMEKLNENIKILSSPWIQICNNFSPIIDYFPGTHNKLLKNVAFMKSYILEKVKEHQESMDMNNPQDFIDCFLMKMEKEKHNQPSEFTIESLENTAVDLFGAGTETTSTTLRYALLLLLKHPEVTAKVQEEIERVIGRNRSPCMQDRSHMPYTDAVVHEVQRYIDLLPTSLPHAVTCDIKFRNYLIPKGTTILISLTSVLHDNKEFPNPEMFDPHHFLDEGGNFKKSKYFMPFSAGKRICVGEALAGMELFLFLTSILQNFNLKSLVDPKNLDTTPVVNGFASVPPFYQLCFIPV
Chain of Cytochrome P450 2C19 (Homo sapiens) (P33261 whole entry, looked up): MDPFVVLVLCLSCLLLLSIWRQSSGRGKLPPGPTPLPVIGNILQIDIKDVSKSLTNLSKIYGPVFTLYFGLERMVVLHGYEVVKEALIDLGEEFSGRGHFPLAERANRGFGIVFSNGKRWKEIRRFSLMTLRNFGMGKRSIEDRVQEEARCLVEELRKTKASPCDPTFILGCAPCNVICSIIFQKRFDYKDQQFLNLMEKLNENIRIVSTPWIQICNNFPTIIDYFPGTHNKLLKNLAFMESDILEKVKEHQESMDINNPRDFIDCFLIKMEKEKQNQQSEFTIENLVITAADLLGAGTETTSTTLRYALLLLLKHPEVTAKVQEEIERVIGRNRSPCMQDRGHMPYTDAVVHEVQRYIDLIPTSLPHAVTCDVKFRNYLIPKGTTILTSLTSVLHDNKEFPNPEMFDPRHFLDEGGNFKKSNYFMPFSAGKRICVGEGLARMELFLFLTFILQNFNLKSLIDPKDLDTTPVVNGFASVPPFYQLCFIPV
Chain of Cytochrome P450 2D6 (Homo sapiens) (P10635 whole entry, looked up): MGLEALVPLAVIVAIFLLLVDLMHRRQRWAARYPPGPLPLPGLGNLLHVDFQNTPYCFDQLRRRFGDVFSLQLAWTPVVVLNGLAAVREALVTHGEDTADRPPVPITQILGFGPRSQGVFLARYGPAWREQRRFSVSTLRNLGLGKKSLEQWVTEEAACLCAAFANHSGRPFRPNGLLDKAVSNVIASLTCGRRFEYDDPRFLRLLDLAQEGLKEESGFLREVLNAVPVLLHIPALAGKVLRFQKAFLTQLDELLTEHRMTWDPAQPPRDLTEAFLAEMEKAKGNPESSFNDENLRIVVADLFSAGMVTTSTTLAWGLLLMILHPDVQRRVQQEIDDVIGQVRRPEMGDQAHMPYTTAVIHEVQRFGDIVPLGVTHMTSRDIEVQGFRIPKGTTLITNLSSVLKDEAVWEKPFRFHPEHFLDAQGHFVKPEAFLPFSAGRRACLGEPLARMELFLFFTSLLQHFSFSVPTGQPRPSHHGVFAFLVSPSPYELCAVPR

## C[C@H]1[C@@H](C(=O)N2CCCC2)CC(=NOCc2ccccc2)C(=NOCc2ccccc2)C[C@H]1c1ccccc1
[1]
  Potency: 478 nM (active)
[2]
  Potency: 1690 nM (active)
[3]
  Potency: inactive
[4]
  Potency: inactive

## C#CCN1C(=O)[C@]2(O[C@H](C)CC3=CCCC32)c2c(Br)cccc21 (stereo partly specified)
[1]
  Potency: inactive
[2]
  Potency: inactive
[4]
  Potency: inactive

## C=C(C)C(=O)C=CC=Cc1ccccc1
[1]
  Potency: inactive
[2]
  Potency: inactive
[3]
  Potency: inactive
[4]
  Potency: inactive

## C=CCN=C1NC(c2cccc(C(F)(F)F)c2)C(C(=O)OC)=C(C)N1Cc1ccccc1 (stereo unspecified)
[1]
  Potency: inactive
[2]
  Potency: inactive
[4]
  Potency: inactive

## CC1(C)CC(=O)C2=C(C1)O[C@@]1(CCCCN3C(=O)c4ccccc4C3=O)Cc3ccccc3[C@H]2O1
[1]
  Potency: 1510 nM (active)
[2]
  Potency: 1510 nM (active)
[4]
  Potency: inactive

## c1ccc(C2NCCc3c2[nH]c2ccccc32)cc1 (stereo unspecified)
[1]
  Potency: inactive
[2]
  Potency: inactive
[3]
  Potency: inactive
[4]
  Potency: inactive

## C[C@@H]1CC2=CCCC2[C@]2(O1)C(=O)N(CC1CC1)c1cccc(Br)c12 (stereo partly specified)
[1]
  Potency: inactive
[2]
  Potency: inactive
[3]
  Potency: inactive
[4]
  Potency: inactive

## COC(=O)C1=C(C)N(Cc2ccccc2)C(=NCC(C)C)NC1c1cccc(F)c1 (stereo unspecified)
[1]
  Potency: inactive
[2]
  Potency: inactive
[4]
  Potency: inactive

## COC(=O)C1=C(C)N(Cc2ccccc2)C(=S)NC1c1cccc(C(F)(F)F)c1 (stereo unspecified)
[1]
  Potency: inactive
[2]
  Potency: inactive
[3]
  Potency: inactive
[4]
  Potency: inactive

## C[C@@H]1CC[C@H]2C(=O)N(Cc3ccc(Cl)cc3)C[C@@H](O)CN2[C@H]1c1cccc(Br)c1
[1]
  Potency: 1510 nM (active)
[3]
  Potency: inactive
[4]
  Potency: inactive

## COC(=O)N[C@@H](C=Cc1ccccc1)[C@@H](C)[N+](=O)[O-]
[1]
  Potency: inactive
[2]
  Potency: inactive
[3]
  Potency: inactive
[4]
  Potency: inactive

## CCOC(=O)OC[C@H]1O[C@H](c2ccc(C(C)=O)cc2)C=C[C@H]1Oc1ccc(-c2ccccc2)cc1
[1]
  Potency: 1510 nM (active)
[4]
  Potency: inactive

## CCCNC(=O)N1C2=NC(C(=O)OC)=C(C(=O)OC)[C@@H]3N(C)c4ccc(OC)cc4[C@]23C[C@H]1C(=O)OC
[1]
  Potency: 1690 nM (active)
[2]
  Potency: 2940 nM (active)
[4]
  Potency: inactive

## COc1ccc(-c2nc3c(c4c2C[C@H](c2ccccc2)OC4)CN(C(=O)N[C@@H](C)C(=O)OC(C)C)CC3)c(C)c1
[1]
  Potency: 1510 nM (active)
[2]
  Potency: 1650 nM (active)
[3]
  Potency: inactive
[4]
  Potency: inactive

## COc1ccc(O[C@H]2C=C[C@@H](c3ccccc3)O[C@H]2CON=C(C)CCN2CCCc3nc(C)c(C)cc32)cc1
[1]
  Potency: 1510 nM (active)
[2]
  Potency: 3290 nM (active)
[4]
  Potency: inactive

## COc1cccc([C@@H]2Oc3ccc(OC)cc3[C@H](O)[C@@H]2O)c1
[1]
  Potency: inactive
[2]
  Potency: inactive
[3]
  Potency: inactive
[4]
  Potency: inactive

## COc1ccc([C@]23Cc4cc(C#N)ccc4[C@H](O2)c2c(cc(C)n(Cc4ccccc4)c2=O)O3)cc1
[1]
  Potency: 1690 nM (active)
[4]
  Potency: inactive

## C=C[C@H]1CCC=C2C(=O)CCC[C@H]21
[1]
  Potency: 1900 nM (active)
[4]
  Potency: inactive

## COC(=O)[C@@H]1CC[C@H](C)[C@@H](c2ccc(C)cc2)N1C(=O)c1ccc(C=NOC[C@H]2O[C@H](c3ccccc3)C=C[C@H]2Oc2ccc(OC)cc2)cc1
[1]
  Potency: inactive
[4]
  Potency: inactive

## C=CCOC(=O)N[C@@H](c1ccccc1)[C@@H](C)[N+](=O)[O-]
[1]
  Potency: inactive
[2]
  Potency: inactive
[3]
  Potency: inactive
[4]
  Potency: inactive

## CCN1C(N(C)CCc2ccc(Br)cc2)=NC(c2ccccc2)C(C(=O)OC)=C1C (stereo unspecified)
[1]
  Potency: inactive
[2]
  Potency: inactive
[4]
  Potency: inactive

## COC(=O)C1=C(C(=O)OC)[C@@H]2N(Cc3ccccc3)c3ccccc3[C@@]23CCC(=O)N(CC2CC2)C3=N1
[2]
  Potency: 3290 nM (active)
[4]
  Potency: inactive

## CC(C)=CCN1C(=O)[C@@]2(CC(C)=CC[C@@H](COc3ccccc3)O2)c2ccccc21
[1]
  Potency: 2690 nM (active)
[3]
  Potency: inactive
[4]
  Potency: inactive

## COc1cc2c(c(OC)c1OC)C(c1ccccc1)(c1ccccc1)CC2NC(=O)C(F)(F)F (stereo unspecified)
[2]
  Potency: 2390 nM (active)
[4]
  Potency: inactive

## CC(C)=CCC1(CC=C(C)C)C(=O)C(C(=O)c2ccccc2)=C2OC(C)(C)CCC2(CC=C(C)C)C1=O (stereo unspecified)
[5]
  activity change, negative = inhibition: -24.2% [at 11.4 µM]
[6]
  Potency: 3980 nM (active)
[7]
  activity change, positive = activation: -69.3% [at 11.4 µM]
[8]
  activity change, negative = inhibition: 20.1% [at 11.4 µM]
[9]
  activity, negative = inhibition: -5.29% [at 11.4 µM]
[1]
  Potency: 1690 nM (active)
[4]
  Potency: inactive

## O=C1CCCC2=C1[C@H]1O[C@](CCCCN3C(=O)c4ccccc4C3=O)(Cc3ccccc31)O2
[1]
  Potency: 1900 nM (active)
[3]
  Potency: inactive
[4]
  Potency: inactive

## COC(=O)C12C[C@@H](C)C3C(C)C(c4ccccc4C31)N2C(=O)C(F)(F)F (stereo partly specified)
[1]
  Potency: inactive
[3]
  Potency: inactive
[4]
  Potency: inactive

## C=CCOCCC=C1c2ccccc2[C@@H](OC)[C@@H]1C
[1]
  Potency: 1510 nM (active)
[3]
  Potency: inactive
[4]
  Potency: inactive
